Structures are written as SMILES. Inconclusive results are not listed. A call without a number means that no potency is given here. The source made the active and inactive calls. Calls follow the shape of the dose curve; as a rule, active = well fitted inhibition curve with a large enough effect; inconclusive = small, poorly fitted or top-dose-only effect; inactive = flat fitted curve, though single readings scatter.
Potency is read from the fitted curve at half-maximal effect.

Dual specificity protein kinase CLK4 (Homo sapiens), sequence (Q9HAZ1 whole entry, looked up): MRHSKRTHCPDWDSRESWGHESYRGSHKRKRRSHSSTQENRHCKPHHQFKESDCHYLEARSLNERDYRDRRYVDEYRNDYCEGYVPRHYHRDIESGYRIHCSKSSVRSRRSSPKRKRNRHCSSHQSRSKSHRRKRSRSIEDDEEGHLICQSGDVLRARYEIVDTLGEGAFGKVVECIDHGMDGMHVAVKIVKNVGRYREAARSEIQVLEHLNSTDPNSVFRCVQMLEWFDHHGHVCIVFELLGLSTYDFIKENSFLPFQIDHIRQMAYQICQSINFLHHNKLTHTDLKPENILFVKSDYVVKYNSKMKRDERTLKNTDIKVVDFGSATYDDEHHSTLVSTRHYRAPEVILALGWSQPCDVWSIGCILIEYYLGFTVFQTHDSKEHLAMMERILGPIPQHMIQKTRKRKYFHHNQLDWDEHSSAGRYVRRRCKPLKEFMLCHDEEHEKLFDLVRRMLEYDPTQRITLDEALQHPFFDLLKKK

This assay has as its target Dual specificity protein kinase CLK4 (Homo sapiens) (UniProt Q9HAZ1). The experiment in a line: qHTS Assay for Inhibitors of CDC-like Kinase 4 (ADP-Glo Assay) (AID 1771). Also: nearly all actives have a fitted effect of over 70% in size. Particulars: recombinant CLK4, ADP-Glo luminescence; series mostly up to 80 µM. How it is done:
NIH Molecular Libraries Probe Production Centers Network [MLPCN] NIH Chemical Genomics Center [NCGC] MLPCN Grant: 1R03MH084827-01 Assay Submitter (PI): Tom Misteli NCGC Assay Overview: Clk4 (Invitrogen, cat# PV3839) was assayed using ATP and the RS repeat peptide (AnaSpec cat # 61722) as substrates. In the assay, the ADP levels were detected using Promega ADP-Glo technology wherein the remaining ATP from the kinase reaction is first depleted with an ATPase reagent followed by a reagent that contains and enzyme which converts the ADP produced to ATP as well as Ultra-Glo luciferase and D-luciferin which generates a bioluminescence signal from the ATP. The positive control for the assay was TG003 (Sigma-Aldrich, cat# 300801-52-9) which has been described as an inhibitor of Clk 4[1].
NCGC Assay Protocol Summary: Two uL/well of substrate-buffer solution (100 uM RS peptide, 1 uM ATP, 1x ADP-Glo Buffer A, 2 mM MgCl2, 0.5 mM EGTA, 2.5 mM DTT, 0.01% Triton X-100, final concentrations) was dispensed into 1536-well plates (Greiner, solid white, medium binding assay plates) with the Aurora Discovery BioRAPTR Flying Reagent Dispenser (FRD; Beckton-Dickenson). Twenty-three nanoliter of compound and control solutions were transferred to the assay plate using a Kalypsys pin-tool followed by 0.5 uL/well Clk4-buffer solution (25 nM Clk4, 1x ADP-Glo Buffer A, 2 mM MgCl2, 0.5 mM EGTA, 2.5 mM DTT, 0.01% Triton X-100 final concentration) dispensing for a total kinase reaction volume of 2.5 uL/ well. After 1 hr of room-temperature incubation, 2.5 uL ADP-Glo reagent was added and incubated at room temperature for 45 min to stop the kinetic reaction and degrade residual ATP. The ADP product was then converted to ATP by adding 5 uL per well of ADP-Glo Reagent II to yield a total assay volume of 10 uL/ well. Luminescence was detected after 30 min room temperature incubation with the Perkin Elmer Viewlux.
A general note: Quantitative high-throughput screening tests each substance at several concentrations.
For the compound `COCCn1c(=O)c(-c2cccc(C#N)c2)nc2cnc(Oc3ccc(OC)cc3)nc21`, the Potency result was “inactive”.

Regarding `COc1ccc2[nH]cc(CCNc3cc(-c4ccc5c(c4)OCO5)ncn3)c2c1`, the Potency is 3.16 µM (active).

Turning to `N#Cc1cccc(-c2ccc3ncnc(N4CCNCC4)c3c2)c1`, the Potency was 22.4 µM (active).

For the compound `COc1ccc(Nc2ncc3nc(-c4cccs4)c(=O)n(Cc4cccc(OC)c4)c3n2)cc1`, the Potency entry is “inactive”.

For `Cc1ccccc1-c1ccc2ncnc(N(C)Cc3ccco3)c2c1`, the Potency is 14.1 µM (active).

With `CCNc1ncc2nc(-c3cccc(C#N)c3)c(=O)n(Cc3cccc(OC)c3)c2n1`, the Potency entry is “inactive”.

Consider `CN(C)c1ncc2nc(-c3ccc(Cl)cc3)c(=O)n(CCC#N)c2n1`, for which the Potency entry is “inactive”.

With `COc1ccc(Oc2ncc3nc(-c4cccc(C#N)c4)c(=O)n(C)c3n2)cc1`, the Potency entry is “inactive”.

`c1ccc(CNc2nc(-c3ccc4c(c3)OCO4)nc3ccccc23)cc1`: the Potency result was “inactive”.

Regarding `COc1ccc(CNc2nc(-c3cccc(C#N)c3)nc3ccccc23)c(OC)c1`, the Potency entry was “inactive”.

As for `Cc1nc2cnc(N(C)C)nc2n(-c2ccccc2)c1=O`, the Potency result was “inactive”.

Take `COc1ccccc1-c1cncnc1N(C)Cc1ccco1`: the Potency result is “inactive”.

As for `O=c1c(-c2cc(F)cc(F)c2)nc2cnc(N3CCNCC3)nc2n1Cc1ccc(F)cc1`, the Potency entry is “inactive”.

In the case of `COc1ccc(-n2c(=O)c(-c3cc(F)cc(F)c3)nc3cnc(N4CCOCC4)nc32)cc1`, the Potency entry is “inactive”.

Turning to `COc1ccc(CNc2nc(-c3ccc4c(c3)OCO4)nc3ccccc23)c(OC)c1`, the Potency entry was “inactive”.

Turning to `CN(C)c1ncc2nc(-c3ccc(Cl)cc3)c(=O)n(Cc3ccc(F)cc3)c2n1`, the Potency result was “inactive”.

As to `CNc1nc(-c2cccc(NS(C)(=O)=O)c2)nc2ccccc12`, the Potency was 22.4 µM (active).

`COc1ncc2nc(-c3ccccc3)c(=O)n(C3CC3)c2n1`: the Potency entry was “inactive”.

Consider `CN1CCN(c2ncc3nc(-c4cn(C)c5ccccc45)c(=O)n(Cc4cccs4)c3n2)CC1`, for which the Potency result was “inactive”.

As for `COc1ccccc1-c1cncnc1N1CCN(C)CC1`, the Potency entry was “inactive”.

As to `N#CCCn1c(=O)c(-c2ccc(F)cc2)nc2cnc(N3CCNCC3)nc21`, the Potency entry was “inactive”.

On to `COc1cccc(Cn2c(=O)c(-c3cccs3)nc3cncnc32)c1`, for which the Potency entry was “inactive”.

Consider `c1ccc(CNc2ncnc3ccc(-c4ccc5c(c4)OCO5)cc23)cc1`, for which the Potency is 0.178 µM (active).

Consider `COc1ccc(Oc2ncc3nc(-c4ccc(Cl)cc4)c(=O)n(C4CC4)c3n2)cc1`, for which the Potency result is “inactive”.

Turning to `CCNc1ncc2nc(-c3cn(C)c4ccccc34)c(=O)n(C[C@H]3CCCO3)c2n1`, the Potency entry is “inactive”.

In the case of `N#CCCn1c(=O)c(-c2cc(F)cc(F)c2)nc2cnc(N3CCOCC3)nc21`, the Potency entry is “inactive”.

As for `COc1ccc(-c2nc3cnc(Nc4cccc(OC)c4)nc3n(Cc3cccs3)c2=O)cc1`, the Potency result is “inactive”.

`CCNc1ncc2nc(-c3ccc(OC)cc3)c(=O)n(CCC#N)c2n1`: the Potency entry was “inactive”.

`Cc1cnc(CNc2ncncc2-c2ccc3c(c2)OCO3)cn1`: the Potency is 15.8 µM (active).

Regarding `COc1ccccc1-c1cncnc1Nc1ccccc1`, the Potency entry is “inactive”.

For the compound `CN(C)c1nc(-c2cccnc2)nc2ccccc12`, the Potency was 25.1 µM (active).

On to `CN(C)c1ncc2nc(-c3cccs3)c(=O)n(-c3ccccc3)c2n1`, for which the Potency result was “inactive”.

As to `CN(C)c1ncnc2ccc(-c3cccc(C#N)c3)cc12`, the Potency was 15.8 µM (active).

Turning to `CCNc1ncc2nc(CCc3ccccc3)c(=O)n(Cc3ccc(F)cc3)c2n1`, the Potency result is “inactive”.

On to `CN1CCN(c2ncc3ncc(=O)n(CCc4ccccc4)c3n2)CC1`, for which the Potency is 15.8 µM (active).

As to `Cc1cnc(CNc2cc(-c3ccccc3C(F)(F)F)ncn2)cn1`, the Potency entry was “inactive”.

Turning to `COc1ccc2[nH]cc(CCNc3cc(-c4ccccc4C)ncn3)c2c1`, the Potency was 15.8 µM (active).

For `Clc1ccccc1-c1cncnc1NCCN1CCOCC1`, the Potency result is “inactive”.

As to `Cc1cnc(CNc2ncncc2-c2ccc(N(C)C)cc2)cn1`, the Potency is 15.8 µM (active).

With `Cc1nc2cnc(Oc3ccccc3)nc2n(C2CC2)c1=O`, the Potency result is “inactive”.

The values above are taken from PubChem BioAssay (NCATS).
